Source: PubChem BioAssay
These entries were drawn from the full list.
aSyn UTR act: Activators via SNCA 5'UTR binding, MLPCN | AID 1814, 2009 | 7.1% of 300,000 active | activity score, % (tested at 7.5 µM), hits read low | alpha-synuclein 5'UTR reporter, activators screen; in the data active = activity score below about -60%
A number is an active result; . = inactive.

SMILES	aSyn UTR act
CC(=O)c1ccc(NC(=O)c2cnn3ccccc23)cc1	.
O=C(Nc1nnc(SCc2ccccc2)s1)C1=COCCO1	-72
Cc1ccccc1NC1=C(Cl)C(=O)N(C2CCCCC2)C1=O	-133
COCC1CCCN(C(=O)c2cc(COc3ccc(C(C)=O)cc3)on2)C1 (stereo not drawn)	-149
N/C(=N\OC(=O)COc1ccccc1)c1cccnc1	-112.8
CC(=O)c1ccc(NC(=S)N2CCCC(CO)C2)cc1 (stereo not drawn)	-82.3
COc1cccc(-c2ccc(-c3noc(-c4cccs4)n3)c(OC)n2)c1	-85
Cc1ccc(C2=Nc3ccccc3N=C(C(Cl)Cl)C2)cc1	-76.0
O=c1oc2ccccc2cc1-c1ccc(O)cc1	-101
O=C(NN/C(=N/S(=O)(=O)c1ccc(Cl)cc1)c1ccccc1)c1ccc(O)cc1	-112
CCOC(=O)c1c(C)[nH]c(C(=O)NCc2ccccn2)c1C	-158.9
C/C(=C\c1ccccc1)C(=O)Nc1nccs1	-121
O=C(Nc1ccccn1)Nc1cccs1	-77
CCN1C/C(=C/c2ccc(N3CCOCC3)cc2)C(=O)/C(=C/c2ccc(N3CCOCC3)cc2)C1	-412.1
O=C(Nc1ccon1)c1cc2c(s1)CCCCCC2	-166.8
COc1cccc(/C=C/C(=O)Nc2cccc(C(C)=O)c2)c1OC	-126.0
N#CCc1nc(CSc2nc3ccccc3s2)cs1	-116
O=C(N/N=C/c1nn(-c2ccccc2)cc1-c1ccc(Cl)cc1)c1ccncc1	-64
O=C(C[n+]1cc(-c2ccc(F)cc2)n2c1CCC2)c1cccs1	-144
CCc1ccc(NC(=O)c2cnccn2)cc1	-137.7
COC(=O)Nc1nc2c(s1)CCCC2	-86.8
Brc1cccc(Nc2nc(-c3cccnc3)cs2)c1	-150.3
COc1ccc(C(=O)Nc2ccc(C(F)(F)F)n(C)c2=O)cc1	-151.3
O=C(NCCc1ccc(Cl)cc1)c1ccc2nccnc2c1	-108.7
CCOC(=O)c1c(C)[nH]c(C(=O)COC(=O)C2CC2C)c1C (stereo not drawn)	-143
SMILES	aSyn UTR act
Oc1ccc(-c2csc(NCc3ccco3)n2)cc1	-176.9
O=C(N/N=C/C=C\c1ccco1)c1ccccn1	-145
S=C(Nc1ccccc1)c1ccccn1	-165
CN1CCSc2ccc(C(=O)Nc3cccc(F)c3)cc21	-134
COCCNC(=O)c1ccc2c3n(nc2c1)-c1ccccc1CO3	-108
Cc1ccc(/C=N/n2cc(-c3ccccc3)[nH]c2=S)s1	-169.4
CCn1nnc(NC(=O)c2ccc(C(C)(C)C)cc2)n1	-112
Cc1cc(C)nc(SCC(=O)NC2=NN=C(c3ccc(Br)cc3)CS2)n1	-74.0
Cc1ccc(OCC(=O)NC2CCCC2)c(C)c1	-67
Clc1ccc(-n2ncc3c(NCC4CCCO4)ncnc32)cc1 (stereo not drawn)	-89.0
O=C(N/N=C/c1sc(N2CCOCC2)nc1-c1ccccc1)c1cccc(S(=O)(=O)N2CCCC2)c1	.
CN(C)Cc1c(C(=O)Nc2ccccc2)[nH]c2ccccc12	-76.2
O=C(Nc1ccc(N2CCCCCC2)cc1)c1ccccc1Cl	-252.4
O=C(/C=C/c1c(Cl)cccc1Cl)Nc1ccncc1	-293.1
O=C(Nc1cccc2nsnc12)c1cccs1	-143.2
O=C(NCc1csc(-c2cccs2)n1)c1ccsc1	-112.0
C/C(=N\NC(=O)c1ccccn1)C12CC3CC(CC(C3)C1)C2	-131
CC(C)OCCCNC(=O)C(=O)N/N=C/c1ccc(OCc2ccccc2)cc1	-67
COc1ccccc1OCc1cc(-c2ccccc2)no1	-224.5
CCc1ccc2oc(C(=O)Nc3nonc3C)c(C)c2c1	-138
O=c1c2c3c(sc2nc2n1N=C(c1cccs1)CS2)CCCC3	-166
COc1ccc2c(c1)sc1nc(-c3ccccc3)cn12	.
CCOC(=O)/C(=C\c1ccccc1)NC(=O)c1ccccc1	-105.1
[O-]/[N+](=C\c1ccco1)c1ccc(Cl)cc1	-164
CCCCOc1ncnc2c1[nH]c1ccc(OC)cc12	-214
SMILES	aSyn UTR act
CC(C)(C)n1ncc2c(=O)n(CC(=O)c3ccc(Cl)cc3)cnc21	-197
Cc1noc(/C=C/c2ccccn2)c1[N+](=O)[O-]	-211
O=C(COc1ccc(F)cc1)Nc1nc2c(s1)CCCC2	-91.9
CC1CCC/C(=N\NC(=S)Nc2ccccc2)C1 (stereo not drawn)	-94.0
O=C1NC2(CCCCC2)C(=O)N1/N=C/c1ccccc1Br	-81.0
O=C(NNC(=S)Nc1ccccc1)c1ccccc1[N+](=O)[O-]	-77
Cc1ccc(C(=O)NNc2c3ccccc3nc3ccccc23)cc1	-87
Cc1ccccc1NC(=O)c1onc2c1CCCC2	-131.3
COc1cccc(C(=O)NC(=S)Nc2cccnc2)c1	-153
CCOc1ccc(N(CC(=O)Nc2ccccc2OC)S(=O)(=O)c2ccccc2)cc1	.
Cc1cc(C(=O)OCc2nc3ccccc3s2)c(C)o1	-125.9
COc1cc(-c2noc(-c3cccs3)n2)cc(OC)c1OC	-94.6
